Assay results taken from PubChem BioAssay AID652115 (Broad Institute, 2013).
The campaign covered roughly 330,000 compounds. About 3,800 (1.2%) were called active. Cut-off read from the data, not from the text of the source: active = inhibition above about 15%; inconclusive = no clear call, values can overlap the other calls; inactive = below that. Many of the other results were omitted from the sample, so actives are more common in it than they were.

target: NAD-dependent protein deacylase sirtuin-5, mitochondrial (Homo sapiens) (UniProt Q9NXA8); assay: SIRT5 desuccinylase inhibitors, primary screen, biochemical, fluorescence imaging, single point, set 5 (AID 652115); details: Purified SirT5, succinyl-peptide AMC, trypsin-coupled fluorescence; at 15 µM; active compounds read high
Sequence (Q9NXA8 whole entry, looked up): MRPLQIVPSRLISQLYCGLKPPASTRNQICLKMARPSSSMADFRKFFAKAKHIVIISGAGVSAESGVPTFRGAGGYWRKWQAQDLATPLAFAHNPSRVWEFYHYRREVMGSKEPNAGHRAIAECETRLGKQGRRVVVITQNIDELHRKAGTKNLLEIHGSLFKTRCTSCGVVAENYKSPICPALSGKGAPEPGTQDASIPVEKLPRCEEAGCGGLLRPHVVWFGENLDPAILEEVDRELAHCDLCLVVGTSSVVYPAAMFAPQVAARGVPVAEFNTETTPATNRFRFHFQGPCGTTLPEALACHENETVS

| Compound | inhibition |
| --- | --- |
| COc1ccc2c3c(n(C)c2c1)[C@H](CO)N(S(=O)(=O)c1ccc(C)cc1)CC31CN(C(=O)c2ccccn2)C1 | 1.96% (inactive) |
| CN1c2ccc(-c3cccc(F)c3)cc2[C@@H]2[C@@H](CCN2C(=O)Nc2ccccc2F)[C@@H]1CO | -18.1% (inactive) |
| C[C@@H]1CN([C@@H](C)CO)C(=O)c2ccccc2-c2ccccc2CO[C@H]1CN(C)C(=O)Nc1ccccc1 | -1.46% (inactive) |
| C[C@H]1CN([C@@H](C)CO)S(=O)(=O)c2ccc(C#Cc3ccccc3)cc2O[C@H]1CN(C)S(=O)(=O)c1cn(C)cn1 | 2.56% (inactive) |
| CC(C)NC(=O)N(C)C[C@H]1Oc2ncc(-c3ccc(C(=O)N(C)C)cc3)cc2C(=O)N([C@H](C)CO)C[C@H]1C | -4.27% (inactive) |
| CC(C)NC(=O)N(C)C[C@@H]1Oc2c(NC(=O)c3cnccn3)cccc2C(=O)N([C@@H](C)CO)C[C@@H]1C | -2.42% (inactive) |
| COc1ccccc1-c1nnc(NC(=O)c2ccc3ncsc3c2)o1 | 20.5% (active) |
| O=c1ccnc(Nc2ccc(Cl)cc2)[nH]1 | -3.58% (inactive) |
| COCC(=O)N1C[C@H]2[C@@H](c3ccccc31)[C@@H](CO)N2C(=O)NC(C)C | 0.583% (inactive) |
| C[C@@H]1CN([C@H](C)CO)C(=O)c2cc(-c3cccc(F)c3)cnc2O[C@H]1CN(C)C(=O)Nc1ccccc1F | 4.47% (inactive) |
| COC(=O)C(CC#Cc1ccc2c(c1)[C@]1(C(=O)N2)[C@H](c2ccccc2OCCO)N2[C@H](c3ccccc3)[C@H](c3ccccc3)OC(=O)[C@H]2[C@@H]1C(N)=O)C(=O)OC | 19.5% (active) |
| COC(=O)C(CC#Cc1ccc2c(c1)[C@]1(C(=O)N2)[C@H](c2ccc(O)cc2)N2[C@H](c3ccccc3)[C@H](c3ccccc3)OC(=O)[C@H]2[C@@H]1C(=O)NC[C@H](O)c1ccccc1)C(=O)OC | 5.09% (inactive) |
| COC(=O)C1=C(C)N(C)C(=O)NC1c1ccc([N+](=O)[O-])o1 (stereo unspecified) | 17.2% (active) |
| COc1ccccc1-c1ccc([C@H]2[C@H](CO)N(C(=O)C3CC3)C23CN(C(C)=O)C3)cc1 | 2.52% (inactive) |
| C=C(C)COc1ccc(-c2ncncc2-c2ccc(OC)cc2)c(O)c1 | 24.8% (active) |
| CN(C)CC(=O)N1[C@@H](C#N)[C@@H](c2ccccc2-c2ccccc2F)[C@@H]1CO | -0.215% (inactive) |
| Cc1ccc(S(=O)(=O)N2C[C@@H]3CCCC[C@@H]3[C@@H](C)[C@H]2c2cn(Cc3ccccc3)c3ccc(F)cc23)cc1 | 26.5% (active) |
| C[C@@H]1CN([C@H](C)CO)C(=O)Cc2cc(NC(=O)Cc3ccccc3)ccc2O[C@H]1CN(C)Cc1ccc(Oc2ccccc2)cc1 | 11.3% (inactive) |
| COCC(=O)N1CC(=O)N2[C@H](CO)[C@@H](c3ccc(C#CC4CCCC4)cc3)[C@H]2C1 | 0.692% (inactive) |
| Cc1cc([N+](=O)[O-])ccc1NC1CCCC1 | 21.2% (active) |
| O=C(CN1CCOCC1)N1CCCCN2[C@@H](CO)[C@H](c3ccc(-c4ccccc4)cc3)[C@@H]2C1 | -2% (inactive) |
